{
  "source": "PubChem BioAssay (NCI)",
  "note": "About 83,000 compounds went through this panel and 20% of them were active in at least one assay; those are over-represented in the sample as a whole.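 Treatment: one concentration, 48 hours, 96-well format. Scoring: percent growth, with anything below 10 considered active.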 Activity calls are given as the source filed them.",
  "data": [
    {"test_system": "MCF7 breast", "test": "NCI-60 one-dose screen, 48 h (100 = growth as untreated, 0 = no growth, -100 = all killed)", "conditions": "10 µM unless noted", "values": [
      {"smiles": "CCCCCN1C=C/C(=C\\C(=O)N(C)c2ccc(Oc3ccccc3)cc2)c2ccccc21", "growth": "66.7% (inactive)"},
      {"smiles": "CNC(=O)c1cncc(Cn2nc(C)c(NC(=O)c3ccc(COc4ccc(C(F)(F)F)cc4C)cc3)c2C)c1", "growth": "37.5% (inactive)"},
      {"smiles": "Nc1c(C(=O)Nc2ccnc3ccccc23)sc2nc3c(cc12)CN(Cc1ccccc1)CC3", "growth": "68.9% (inactive)"},
      {"smiles": "CC1=C(C(=O)/C=C/c2ccc(N(C)C)cc2)C(c2ccccc2)NC(=S)N1", "note": "(stereo not drawn)", "growth": "99.2% (inactive)"},
      {"smiles": "Nc1nc(Nc2ccccc2SSc2ccccc2Nc2nc(N)nc(-c3cccs3)n2)nc(-c2ccsc2)n1", "growth": "68.1% (inactive)"},
      {"smiles": "COc1cc2c(cc1OC)C(=O)/C(=C/c1cc(C)c(O)c(C)c1)S2", "growth": "20% (inactive)"},
      {"smiles": "COc1cc2c(=O)n(CCCN(C)C)c3c4cc5c(cc4ccc3c2cc1OC)OCO5", "growth": "25.3% (inactive)"},
      {"smiles": "CCN(CC)CC[n+]1cc2cc(OC)c(OC)cc2c2ccc3cc4c(cc3c21)OCO4", "growth": "11.5% (inactive)"},
      {"smiles": "O=C(Nc1ccc(NC(=O)c2cc(=O)[nH]c3ccccc23)cc1)Nc1cccc(Cl)c1", "growth": "76% (inactive)"},
      {"smiles": "COc1ccc(/C=C2\\Oc3cc(OCCCN4CCCCC4)ccc3C2=O)cc1OC", "growth": "85.9% (inactive)"},
      {"smiles": "Cc1nc(N)nc(N[C@@H](C)c2nc3cccc(NCc4ccc(C(=O)NO)cc4)c3c(=O)n2-c2ccccc2)n1", "growth": "74.9% (inactive)"},
      {"smiles": "Cc1ccc(/C=N/NC(=O)CSc2nc3ccccc3c(=O)n2Cc2ccc(S(N)(=O)=O)cc2)cc1", "growth": "59.4% (inactive)"},
      {"smiles": "COc1cc(/C(C)=C(\\c2ccc(Cl)cc2)c2ccc(OCCN3CCCC3)cc2)ccc1F", "growth": "26.5% (inactive)"},
      {"smiles": "COc1cc2nc(-c3ccc(Cl)cc3)cc(OCCCN3CCOCC3)c2cc1OC", "growth": "50.2% (inactive)"},
      {"smiles": "COc1ccc(NC(N)=NCCCOc2ccc(F)cc2)cc1", "growth": "10.7% (inactive)"},
      {"smiles": "COC(=O)CNC(=O)[C@]12CCC(C)(C)C[C@H]1C1=CC[C@@H]3[C@@]4(C)Cc5c([nH]c6ccccc56)C(C)(C)[C@@H]4CC[C@@]3(C)[C@]1(C)CC2", "growth": "79.9% (inactive)"},
      {"smiles": "C[C@H]1[C@H](C)CC[C@]2(C(=O)Nc3ccc4ncccc4c3)CC[C@]3(C)C(=CC[C@@H]4[C@@]5(C)CCCNC(C)(C)[C@@H]5CC[C@]43C)[C@H]12", "growth": "-83.4% (active)"},
      {"smiles": "COc1cc(NC(C)CCCNC(=O)CCC(=O)NCCCNCCCCCCCCCCNCCCNC(=O)CCC(=O)NCCCC(C)Nc2cc(OC)cc3cccnc23)c2ncccc2c1", "note": "(stereo not drawn)", "growth": "24.3% [8 µM] (inactive)"},
      {"smiles": "CCCCCN1C=C/C(=C\\C(=O)n2ccc3ccccc32)c2ccccc21", "growth": "73.5% (inactive)"},
      {"smiles": "Cc1cc2nc3c4ccc(Br)cc4n(CCN(C)C)c3nc2cc1C", "growth": "0.513% (active)"},
      {"smiles": "CC1(C)CC(=O)C2=C(C1)N(c1ccc(F)cc1F)C(N)=C(C#N)C2c1cc(Br)ccc1F", "note": "(stereo not drawn)", "growth": "95% (inactive)"},
      {"smiles": "C[C@H]1[C@H](C)CC[C@]2(C(=O)NCC#CCN3CCN(C)CC3)CC[C@]3(C)C(=CC[C@@H]4[C@@]5(C)Cc6c([nH]c7ccccc67)C(C)(C)[C@@H]5CC[C@]43C)[C@H]12", "growth": "41.3% (inactive)"},
      {"smiles": "COc1cc2nc(-c3ccc(C(F)(F)F)cc3)cc(OCCCN3CCOCC3)c2cc1OC", "growth": "44.4% (inactive)"},
      {"smiles": "O=C1c2c(c3c4cccc(F)c4[nH]c3c3ccc4ccccc4c23)C(=O)N1O", "growth": "19.4% (inactive)"},
      {"smiles": "O=C1OC(Cc2ccccc2)C1c1ccccc1", "note": "(stereo not drawn)", "growth": "98.1% (inactive)"},
      {"smiles": "COc1cccc(/C=N/NC(=O)c2cnn3c2NC(c2ccccc2)C3)c1Oc1ccccc1", "note": "(stereo not drawn)", "growth": "47.7% (inactive)"},
      {"smiles": "COc1ccc(NC(=O)c2cc(NCc3cc(O)ccc3O)ccc2O)cc1", "growth": "75.6% (inactive)"},
      {"smiles": "COc1cc2nc(-c3ccc(Cl)cc3)cc(OCCCN3CCCC3)c2cc1OC", "growth": "48.1% (inactive)"},
      {"smiles": "COc1ccc(C/C(=C(\\C)c2ccc(OCCN3CCCC3)cc2)c2ccc(OCCN3CCCC3)cc2)cc1", "growth": "-7% (active)"},
      {"smiles": "COc1cc(NC(C)CCCNC(=O)CCC(=O)NCCCNCCCCCCCCNCCCNC(=O)CCC(=O)NCCCC(C)Nc2cc(OC)cc3cccnc23)c2ncccc2c1", "note": "(stereo not drawn)", "growth": "34.6% (inactive)"},
      {"smiles": "COc1ccc(Cc2cnc(NC(=O)c3ccc4c(c3)OCCO4)s2)cc1", "growth": "9.58% (active)"},
      {"smiles": "CC(=O)N1c2ccccc2NC2=C(C(=O)NC2(C)C)C1c1ccco1", "note": "(stereo not drawn)", "growth": "37.9% (inactive)"},
      {"smiles": "O=S(=O)(NCCNc1nccc(-c2c(-c3cccc(F)c3)nc3sccn23)n1)c1ccc(Cl)cc1", "growth": "24.7% (inactive)"}
    ]}
  ]
}
